Source: PubChem (several laboratories)
The list is not random: actives were taken first. Their share in the collection is about 3%.
ABHD5-PLIN5 inh – blocks binding of human ABHD5 to perilipin-5. Split G. princeps luciferase complementation, luminescence, 4 h. Q00G26+Q8WTS1. actives 0.78% (n = 360,000). inhibition, % at 4 µM;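 active = inhibition above the mean inhibition across every tested compound plus 3 SD, cut at about 22% in these data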;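 also: 0% = DMSO only wells and the 100% control is not disclosed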
HIF-2a block – blocks HIF-2a reporter activity | 786-0 RCC cells HIF-2a reporter, luciferase luminescence, overnight | inhibition, % at 18.8 µM | actives 0.72% (n = 360,000);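 active = inhibition of the luminescence signal of 40% or more relative to plate controls, in a single-dose primary screen at 18.75 µM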
KKLEB cytotox – reduces viability of KKLEB cystic fibrosis airway cells; actives 0.36% (n = 360,000); AID 602141; KKLEB CF airway cells viability, ATPlite luminescence, overnight; stronger effect = lower value; cells stimulated with P. aeruginosa culture filtrate; activity change (cytotoxicity), % at 5 µM;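 active = corrected activity change at or below -50% at 5 µM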
CF NFkB inh – cystic fibrosis NF-kB activation inhibition | KKLEB NF-kB-GFP reporter, PAF-induced, GFP fluorescence overnight | inhibition, % at 5 µM | actives 0.86% (n = 360,000) | AID 588850;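 active = at least 50% inhibition at 5 µM, scaled per plate between neutral and stimulator controls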;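 also: PAF is a Pseudomonas aeruginosa culture filtrate used as stimulus; plate controls were PAF-stimulated DMSO wells for no effect and unstimulated DMSO wells for full effect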
Peg3 promoter – reduces Peg3 promoter-driven luciferase expression in HeLa; HeLa PEG-Prom luciferase reporter, luminescence, overnight; actives 1.7% (n = 360,000); inhibition, % at 20 µM; AID 588405;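 active = inhibition of at least 50% at 20 µM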
MITF TRPM1 inh – inhibitors of MITF-driven TRPM1 promoter in melanoma cells. SK-MEL-5 TRPM1 promoter luciferase, 24 h. actives 0.83% (n = 330,000). AID 488899. inhibition, % at 12.5 µM;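 active = mean inhibition across replicates of 60% or more, whatever share of single replicates reaches that level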
ABHD5-PLIN5 conf – ABHD5-PLIN5 interaction inhibition, confirmed | actives 67% (n = 2,200) | biochemical ABHD5-PLIN5 interaction, luminescence | shares compounds with ABHD5-PLIN5 inh | inhibition, % at 4 µM; in the data active = inhibition above about 23%;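 also: 0% = DMSO vehicle wells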
HNF4 counter – HNF4 split-luciferase signal hit, counter-screen. shares compounds with ABHD5-PLIN5 inh. HNF4 dimerization, luminescence, biochemical. inhibition, % at 4 µM. actives 77% (n = 2,200). AID 651674;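 active = mean inhibition across replicate wells exceeding the computed hit threshold, cut at about 13% in these data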;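 also: light from luciferase halves that rejoin when HNF4 fusion proteins dimerize; 0% = DMSO only wells and the 100% control is not given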
Target sequence (P41235 whole entry, looked up, the tested form may be a part): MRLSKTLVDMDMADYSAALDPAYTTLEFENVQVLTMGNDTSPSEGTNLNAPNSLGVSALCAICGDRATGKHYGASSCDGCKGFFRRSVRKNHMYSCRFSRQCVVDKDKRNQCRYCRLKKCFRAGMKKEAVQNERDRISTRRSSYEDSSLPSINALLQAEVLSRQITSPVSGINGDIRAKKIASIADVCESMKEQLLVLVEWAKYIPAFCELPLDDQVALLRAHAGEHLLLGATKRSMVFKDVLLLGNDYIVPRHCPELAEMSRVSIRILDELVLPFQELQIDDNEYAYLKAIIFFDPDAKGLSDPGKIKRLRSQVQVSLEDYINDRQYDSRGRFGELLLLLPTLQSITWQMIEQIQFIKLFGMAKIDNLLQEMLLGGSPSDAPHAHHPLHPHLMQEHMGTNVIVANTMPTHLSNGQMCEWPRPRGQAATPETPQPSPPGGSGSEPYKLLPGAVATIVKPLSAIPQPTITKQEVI
Mdm2 MdmX conf – Mdm2/MdmX (human) interaction inhibition, confirmed. SaOS-2 split-luciferase Mdm2/MdmX complementation, luminescence. actives 99% (n = 740). AID 504601. inhibition, % at 8 µM. shares compounds with HIF-2a block;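 active = mean inhibition of the luminescence signal across two replicates at or above 26 percent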
HIF-2a inh conf – HIF-2a inhibition, single concentration confirmation; shares compounds with HIF-2a block; 786-0 RCC cells, HIF-2a luciferase reporter luminescence, overnight; actives 56% (n = 1,800); AID 651580; inhibition, % at 18.8 µM;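 active = mean inhibition across four replicates of at least 40 percent at the single tested concentration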
HIF-1a cs – inhibits HIF-1a reporter, a counter-screen for HIF-2a inhibitors. shares compounds with HIF-2a block. MiaPaCa-2 HIF-1a luciferase reporter, desferoxamine, overnight. inhibition, % at 18.8 µM. actives 72% (n = 1,800). AID 651589;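 active = mean inhibition of the reporter signal across four replicates at the single tested dose of 50% or more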
* marks the source's active call; other numbers are inactive results.

Results for CC(=O)C(=Cc1ccc(Cl)cc1)C(=O)c1ccccc1 ?
ABHD5-PLIN5 inh: 85*; HIF-2a block: 91*; KKLEB cytotox: -23; CF NFkB inh: 48; Peg3 promoter: 99*; ABHD5-PLIN5 conf: 102*; HNF4 counter: 98*; HIF-2a inh conf: 92*; HIF-1a cs: 105*

Results for O=C(NCc1ccco1)c1nn2c(C(F)(F)F)cc(-c3cccs3)nc2c1Cl ?
ABHD5-PLIN5 inh: 3; HIF-2a block: -3; KKLEB cytotox: -3; CF NFkB inh: 6; Peg3 promoter: 2; MITF TRPM1 inh: -3

What do the screens show for `CC(C)C1N=C(c2ccc3c(c2)OCO3)CC(c2ccccc2O)N1` (stereo not given)?
ABHD5-PLIN5 inh: 56*; HIF-2a block: -268; KKLEB cytotox: -18; CF NFkB inh: 25; Peg3 promoter: -3; MITF TRPM1 inh: -15; ABHD5-PLIN5 conf: 58*; HNF4 counter: 82*

How did COC(=O)c1ccc2c(c1)C(C)(C)C(/C=C/c1ccc(OC)c(OC)c1OC)=[N+]2C do in these assays?
ABHD5-PLIN5 inh: 47*; HIF-2a block: 95*; KKLEB cytotox: -8; CF NFkB inh: -15; Peg3 promoter: 107*; MITF TRPM1 inh: 101*; ABHD5-PLIN5 conf: 101*; HNF4 counter: 101*; Mdm2 MdmX conf: 103*; HIF-2a inh conf: 88*; HIF-1a cs: 107*

How did C=CS(=O)(=O)c1ccc(Oc2ccc(S(=O)(=O)C=C)cc2)cc1 do in these assays?
ABHD5-PLIN5 inh: 86*; HIF-2a block: 90*; KKLEB cytotox: -56*; CF NFkB inh: 99*; Peg3 promoter: 107*; MITF TRPM1 inh: 89*; ABHD5-PLIN5 conf: 100*; HNF4 counter: 102*; HIF-2a inh conf: 90*; HIF-1a cs: 106*

What do the screens show for `Cc1nc2nc(C)n(CCN3CCOCC3)c(=O)c2c(-c2cccc([N+](=O)[O-])c2)c1C(=O)CCCCCCCCCCN1CCC(c2ccccc2)(c2ccccc2)CC1`?
ABHD5-PLIN5 inh: 42*; HIF-2a block: 84*; KKLEB cytotox: -21; CF NFkB inh: 18; Peg3 promoter: 95*; MITF TRPM1 inh: 99*; ABHD5-PLIN5 conf: 13; HNF4 counter: -2; HIF-2a inh conf: 17; HIF-1a cs: 107*

How did CCc1ccc(/C=C2\SC(=S)N(CCCC(=O)Nc3nccs3)C2=O)cc1 do in these assays?
ABHD5-PLIN5 inh: -3; HIF-2a block: 37; KKLEB cytotox: -15; CF NFkB inh: 13; Peg3 promoter: 4; MITF TRPM1 inh: 7

What do the screens show for `COc1cc(OC)cc(C(=O)N2CCN(Cc3ccccc3C(F)(F)F)CC2)c1`?
ABHD5-PLIN5 inh: 7; HIF-2a block: 13; KKLEB cytotox: -10; CF NFkB inh: 22; Peg3 promoter: 5; MITF TRPM1 inh: -11

How did Cc1cccc(N2CCN(C(=O)COc3ccc4c(C)cc(=O)oc4c3C)CC2)c1C do in these assays?
ABHD5-PLIN5 inh: 5; HIF-2a block: -2; KKLEB cytotox: 4; CF NFkB inh: 10; Peg3 promoter: -1; MITF TRPM1 inh: -8

Results for CCc1ccc(/C=C/C(=O)c2c(C)cc(C)[nH]c2=O)cc1 ?
ABHD5-PLIN5 inh: 29*; HIF-2a block: 52*; KKLEB cytotox: -10; CF NFkB inh: 34; Peg3 promoter: 64*; MITF TRPM1 inh: 28; ABHD5-PLIN5 conf: 48*; HNF4 counter: 29*; HIF-2a inh conf: 24; HIF-1a cs: 54*

How did COc1cccc(/C=C2/CCC(CN(C)C)C2=O)c1 (stereo not given) do in these assays?
ABHD5-PLIN5 inh: 58*; HIF-2a block: 60*; KKLEB cytotox: 11; CF NFkB inh: -71; Peg3 promoter: 96*; MITF TRPM1 inh: 97*; ABHD5-PLIN5 conf: 101*; HNF4 counter: 104*; HIF-2a inh conf: 21; HIF-1a cs: 103*

What do the screens show for `N#Cc1ccc(/C=C/C(=O)c2ccccc2)cc1`?
ABHD5-PLIN5 inh: 83*; HIF-2a block: 87*; KKLEB cytotox: 1; CF NFkB inh: 17; Peg3 promoter: 98*; MITF TRPM1 inh: 6; ABHD5-PLIN5 conf: 100*; HNF4 counter: 105*; HIF-2a inh conf: -63; HIF-1a cs: 65*

Results for ClC(Cl)(c1nnnn1-c1ccccc1)c1nnnn1-c1ccccc1 ?
ABHD5-PLIN5 inh: 87*; HIF-2a block: 52*; KKLEB cytotox: 6; CF NFkB inh: -22; Peg3 promoter: 24; MITF TRPM1 inh: 36; ABHD5-PLIN5 conf: 74*; HNF4 counter: 103*; HIF-2a inh conf: 38; HIF-1a cs: 26

How did O=c1c2c3nc4ccccc4nc3n(Cc3ccccc3)c2ncn1Cc1ccco1 do in these assays?
ABHD5-PLIN5 inh: 44*; HIF-2a block: 44*; KKLEB cytotox: 3; CF NFkB inh: 11; Peg3 promoter: 76*; MITF TRPM1 inh: 4; ABHD5-PLIN5 conf: 96*; HNF4 counter: 95*; HIF-2a inh conf: -2; HIF-1a cs: 78*

How did Cc1csc2c(N3CCN(C(=S)Nc4ccc(F)cc4F)CC3)ncnc12 do in these assays?
ABHD5-PLIN5 inh: -11; HIF-2a block: 0; KKLEB cytotox: -4; CF NFkB inh: 11; Peg3 promoter: -5; MITF TRPM1 inh: -3

What do the screens show for `CN(C)CC(C(=O)c1ccccc1)c1ccccc1` (stereo not given)?
ABHD5-PLIN5 inh: 31*; HIF-2a block: 86*; KKLEB cytotox: -51*; CF NFkB inh: 63*; Peg3 promoter: 114*; MITF TRPM1 inh: 91*; ABHD5-PLIN5 conf: 13; HNF4 counter: 100*; Mdm2 MdmX conf: 103*; HIF-2a inh conf: 25; HIF-1a cs: 96*

How did CC(C)(C)NCC(=Cc1ccccc1)C(=O)c1ccccc1 do in these assays?
ABHD5-PLIN5 inh: 41*; HIF-2a block: 80*; KKLEB cytotox: -13; CF NFkB inh: 4; Peg3 promoter: 101*; MITF TRPM1 inh: 98*; ABHD5-PLIN5 conf: 69*; HNF4 counter: 54*; HIF-2a inh conf: 99*; HIF-1a cs: 107*

Results for COc1ccc(CCNC(=O)CN(c2cccc([N+](=O)[O-])c2)S(C)(=O)=O)cc1OC ?
ABHD5-PLIN5 inh: 82*; HIF-2a block: 9; KKLEB cytotox: 6; CF NFkB inh: 6; Peg3 promoter: 5; MITF TRPM1 inh: 1; ABHD5-PLIN5 conf: 7; HNF4 counter: 5
